{
  "source": "the supplement of paper PMC4206461",
  "note": "Values without a mark were called inactive.",
  "data": [
    {"system": "Pseudomonas aeruginosa PA14 dppBCDF deletion mutant", "assay": "respiration area under curve with compound as sole nitrogen source, 24 h (OmniLog AUC (arbitrary units)); higher = more respiration / better utilisation as nitrogen source, active = 2000 or more; extreme values may be limits of the assay", "method": "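Biolog Phenotype MicroArray plates PM6-PM8: each di/tripeptide is the sole nitrogen source. Tetrazolium reduction was read in the OmniLog every 15 min for 24 h at 37°C and summarised as area under the respiration curve (arbitrary units). Values below 2000 count as no respiration. Strain is the dipeptide ABC transporter deletion mutant.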", "values": [
      {"smiles": "NC(=O)CC[C@H](NC(=O)[C@@H](N)CCCN=C(N)N)C(=O)O", "note": "(plate: PM6)", "respiration area under curve": "9270 (active)"},
      {"smiles": "NC(=O)CC[C@H](NC(=O)[C@@H](N)CC(=O)O)C(=O)O", "note": "(plate: PM8)", "respiration area under curve": 5.25},
      {"smiles": "NC(=O)CC[C@H](NC(=O)[C@@H](N)Cc1ccc(O)cc1)C(=O)O", "note": "(plate: PM7)", "respiration area under curve": "10600 (active)"},
      {"smiles": "NC(CO)C(=O)NC(CCC(=O)O)C(=O)O", "note": "(stereo not given) (plate: PM8)", "respiration area under curve": 0},
      {"smiles": "NC(=O)C[C@H](NC(=O)[C@@H]1CCCN1)C(=O)O", "note": "(plate: PM8)", "respiration area under curve": "5910 (active)"},
      {"smiles": "NC(N)=NCCC[C@H](N)C(=O)N[C@@H](CCC(=O)O)C(=O)O", "note": "(plate: PM6)", "respiration area under curve": "8810 (active)"},
      {"smiles": "CSCC[C@H](NC(=O)CN)C(=O)O", "note": "(plate: PM6)", "respiration area under curve": 0},
      {"smiles": "C[C@H](NC(=O)[C@@H](N)CCCN=C(N)N)C(=O)O", "note": "(plate: PM6)", "respiration area under curve": "8890 (active)"},
      {"smiles": "CC(C)[C@H](N)C(=O)N[C@@H](CCC(N)=O)C(=O)O", "note": "(plate: PM8)", "respiration area under curve": 1010},
      {"smiles": "C[C@H](N)C(=O)N[C@@H](C)C(=O)O", "note": "(plate: PM6)", "respiration area under curve": "6250 (active)"},
      {"smiles": "O=C(O)[C@H](Cc1c[nH]c2ccccc12)NC(=O)[C@@H]1CCCN1", "note": "(plate: PM8)", "respiration area under curve": 358},
      {"smiles": "CC(C)C[C@H](NC(=O)[C@@H](N)Cc1ccc(O)cc1)C(=O)O", "note": "(plate: PM7)", "respiration area under curve": "5310 (active)"},
      {"smiles": "NCC(=O)N[C@H](CO)C(=O)O", "note": "(plate: PM8)", "respiration area under curve": 0},
      {"smiles": "CC(C)[C@H](NC(=O)CN)C(=O)O", "note": "(plate: PM6)", "respiration area under curve": 124},
      {"smiles": "CC(C)[C@H](N)C(=O)N[C@H](C(=O)O)C(C)C", "note": "(plate: PM7)", "respiration area under curve": 1580},
      {"smiles": "N[C@@H](CO)C(=O)NCC(=O)O", "note": "(plate: PM7)", "respiration area under curve": 1360},
      {"smiles": "O=C(O)[C@@H]1CCCN1C(=O)[C@@H]1CCCN1", "note": "(plate: PM7)", "respiration area under curve": 0},
      {"smiles": "N[C@@H](CO)C(=O)N[C@@H](Cc1ccccc1)C(=O)O", "note": "(plate: PM7)", "respiration area under curve": 968},
      {"smiles": "N[C@@H](Cc1ccc(O)cc1)C(=O)N[C@@H](CCC(=O)O)C(=O)O", "note": "(plate: PM7)", "respiration area under curve": 277},
      {"smiles": "CSCC[C@H](NC(=O)[C@@H](N)Cc1ccccc1)C(=O)O", "note": "(plate: PM8)", "respiration area under curve": 269},
      {"smiles": "CSCC[C@H](N)C(=O)N[C@@H](CC(C)C)C(=O)O", "note": "(plate: PM7)", "respiration area under curve": 247},
      {"smiles": "N[C@@H](Cc1ccccc1)C(=O)N[C@@H](CC(=O)O)C(=O)O", "note": "(plate: PM8)", "respiration area under curve": 0},
      {"smiles": "NC(N)=NCCC[C@H](N)C(=O)N[C@@H](Cc1ccccc1)C(=O)O", "note": "(plate: PM6)", "respiration area under curve": "8100 (active)"},
      {"smiles": "CC(C)[C@H](NC(=O)[C@@H](N)CCC(=O)O)C(=O)O", "note": "(plate: PM6)", "respiration area under curve": 0},
      {"smiles": "N[C@@H](Cc1c[nH]c2ccccc12)C(=O)N[C@@H](CC(=O)O)C(=O)O", "note": "(plate: PM7)", "respiration area under curve": 0},
      {"smiles": "CC[C@H](C)[C@H](NC(=O)CN)C(=O)O", "note": "(plate: PM8)", "respiration area under curve": 1250},
      {"smiles": "CC(C)C[C@H](N)C(=O)NCC(=O)O", "note": "(plate: PM6)", "respiration area under curve": "4090 (active)"},
      {"smiles": "CC[C@H](C)[C@H](NC(=O)[C@@H](N)CC(C)C)C(=O)O", "note": "(plate: PM6)", "respiration area under curve": "3260 (active)"},
      {"smiles": "CC(C)[C@H](NC(=O)[C@@H](N)CO)C(=O)O", "note": "(plate: PM7)", "respiration area under curve": "3050 (active)"},
      {"smiles": "C[C@H](N)C(=O)N[C@@H](CO)C(=O)O", "note": "(plate: PM6)", "respiration area under curve": "6740 (active)"},
      {"smiles": "CC[C@H](C)[C@H](NC(=O)[C@@H](N)Cc1ccccc1)C(=O)O", "note": "(plate: PM7)", "respiration area under curve": "6010 (active)"},
      {"smiles": "CC(C)C[C@@H](N)C(=O)NCC(=O)O", "note": "(plate: PM8)", "respiration area under curve": 0},
      {"smiles": "N[C@@H](Cc1c[nH]c2ccccc12)C(=O)N[C@@H](CCC(=O)O)C(=O)O", "note": "(plate: PM7)", "respiration area under curve": 0},
      {"smiles": "CC(C)[C@H](NC(=O)[C@@H](N)Cc1c[nH]c2ccccc12)C(=O)O", "note": "(plate: PM8)", "respiration area under curve": 0},
      {"smiles": "NCC(=O)N[C@H](CC(=O)O)C(=O)O", "note": "(plate: PM8)", "respiration area under curve": 0},
      {"smiles": "CC(C)CC(N)C(=O)NC(CC(=O)O)C(=O)O", "note": "(stereo not given) (plate: PM6)", "respiration area under curve": 735},
      {"smiles": "CC(C)[C@H](N)C(=O)N[C@@H](Cc1ccc(O)cc1)C(=O)N[C@H](C(=O)O)C(C)C", "note": "(plate: PM8)", "respiration area under curve": "5710 (active)"},
      {"smiles": "CC[C@H](C)[C@H](N)C(=O)N[C@@H](CCC(N)=O)C(=O)O", "note": "(plate: PM6)", "respiration area under curve": 873},
      {"smiles": "O=C(O)[C@@H]1C[C@@H](O)CN1C(=O)[C@@H]1CCCN1", "note": "(plate: PM7)", "respiration area under curve": 0},
      {"smiles": "C[C@H](NC(=O)CN)C(=O)O", "note": "(plate: PM6)", "respiration area under curve": 48.2}
    ]}
  ]
}
